# Source: PubChem BioAssay
# Active and inactive are the calls of the source.
# How the values were obtained:
# [1] = system: Plasmodium falciparum Sir2 (PF13_0152, Sir2A); test: pfSir2 binders on small-molecule microarrays, primary screen, biochemical, small-molecule microarray, 635 nm fluorescence (AID 1098); conditions: small-molecule microarray binding, fluorescence 635 nm; higher = more signal;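 note: score merges spot fluorescence intensity with its signal-to-noise ratio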
# [2] = small-molecule microarray binders of probe aDKK1, primary screen, biochemical, biotinylated probe, 635/667 nm fluorescence (AID 1099); conditions: higher = more signal;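 note: score merges 667nm spot fluorescence with signal to noise across triplicate slides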
# [3] = small-molecule microarray binders of probe aCHRDL2, primary screen, biochemical, biotinylated probe, 635/667 nm fluorescence (AID 1100); conditions: higher = more signal
# [4] = splicing luciferase reporter signal modulators, primary screen, spliceosome inhibition project, cell-based, HEK293, splice +/- reporter (AID 1101); conditions: luminescence, 24 h, higher = more signal, called active from +8 up or from −8 down;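 note: HEK293 cells carrying a splicing-competent luciferase reporter gene; test concentration not given here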
# [5] = molecular target: Fibroblast growth factor 10 (Homo sapiens) (UniProt O15520); test: FGF10 binders on small-molecule microarrays, primary screen, biochemical, small-molecule microarray, 635 nm fluorescence (AID 1102); conditions: FGF10 binding, fluorescence 635 nm, higher = more signal
# [6] = system: glycogen synthase kinase-3 (GSK3A per assay name; protocol says GSK3B); test: GSK3 binders on small-molecule microarrays, primary screen, biochemical, small-molecule microarray, 635 nm fluorescence, GSK3A (AID 1103); conditions: small-molecule microarray binding, fluorescence 635 nm; higher = more signal; note: the record names both GSK3A and GSK3B
# [7] = molecular target: Epidermal growth factor receptor (Homo sapiens) (UniProt P00533); test: EGFR binders on small-molecule microarrays, primary screen, biochemical, small-molecule microarray, 635 nm fluorescence (AID 1104); conditions: EGFR binding, higher = more signal;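 note: score merges 667 nm emission intensity with spot signal to noise over triplicate slides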
# [8] = molecular target: Follistatin-related protein 3 (Homo sapiens) (UniProt O95633); test: FSTL3 binders on small-molecule microarrays, primary screen, biochemical, small-molecule microarray, 635 nm fluorescence (AID 1105); conditions: FSTL3 binding, higher = more signal;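 note: score merges emission near 667 nm and signal to noise per printed spot across three slides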
# [9] = molecular target: Dickkopf-related protein 1 (Homo sapiens) (UniProt O94907); test: DKK1 binders on small-molecule microarrays, primary screen, biochemical, small-molecule microarray, 635 nm fluorescence scan (AID 1106); conditions: DKK1 binding, higher = more signal;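 note: score merges emission near 667 nm with signal to noise over three replicate slides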
# [10] = system: Inhibin beta A chain (activin A); test: INHBA (activin A) binders on microarrays, primary screen, biochemical, small-molecule microarray, 635 nm fluorescence scan (AID 1107); conditions: small-molecule microarray binding, higher = more signal;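 note: mouse activin A protein probed at 4.33 µg/mL on printed slides; score merges bound-protein fluorescence near 667 nm with spot signal-to-noise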
# [11] = system: Human papillomavirus type 1a protein E7 (residues 44-93); test: HPV1a E7 fragment binders on microarrays, primary screen, biochemical, small-molecule microarray, residues 44-93, 635 nm fluorescence (AID 1108); conditions: small-molecule microarray binding, fluorescence 635 nm; higher = more signal;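 note: E7 fragment applied at 1 µg/mL in TBST for 1 h at 4 C; score combines spot fluorescence with its signal to noise ratio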
# [12] = modulators of HCV replicon luciferase signal, primary screen, HCV replication inhibitor project, Huh7 cells, luciferase reporter (AID 1109); conditions: 48 h, higher = more signal;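 note: huh7 hepatoma cells harbouring a luciferase neomycin HCV replicon reporter; luciferase luminescence as measure of HCV replicon replication; test concentration not given here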
# [13] = molecular target: Left-right determination factor 2 (Homo sapiens) (UniProt O00292); test: LEFTY2 binders on small-molecule microarrays, primary screen, biochemical, small-molecule microarray, 635 nm fluorescence scan (AID 1110); conditions: LEFTY2 binding, higher = more signal
# [14] = molecular target: Calmodulin-1 (Homo sapiens) (UniProt P0DP23); test: CALM1 binders on microarrays, EGTA buffer, profiling panel, biochemical, small-molecule microarray, Cy5-labelled CALM1 (AID 1111); conditions: Cy5-CALM1 binding fluorescence, higher = more signal;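 note: labelled calmodulin applied in Tris saline Tween buffer holding calcium plus EGTA and DTT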
# [15] = molecular target: Calmodulin-1 (Homo sapiens) (UniProt P0DP23); test: calcium-bound CALM1 binders on microarrays, profiling panel, artefact control for SMM control-protein annotation, biochemical, small-molecule microarray, Cy5-labelled CALM1, plus calcium (AID 1112); conditions: Cy5-CALM1 binding fluorescence, higher = more signal;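 note: score merges spot fluorescence with signal to noise from triplicate slides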
# [16] = small-molecule microarray binders of probe aWnt5a, primary screen, biochemical, biotinylated probe, 635/667 nm fluorescence (AID 1113); conditions: higher = more signal;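 note: score merges 667 nm fluorescence intensity with signal-to-noise per printed feature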
# [17] = small-molecule microarray binders of probe aShh, primary screen, biochemical, biotinylated probe, 635/667 nm fluorescence (AID 1114); conditions: higher = more signal;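 note: probe is biotin-labelled aShh protein from a stem cell growth factor screen; measures binding of labelled protein to compounds printed on the slide; score merges feature fluorescence at 667 nm with signal-to-noise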
# [18] = small-molecule microarray binders of probe aNog, primary screen, biochemical, biotinylated probe, 635/667 nm fluorescence (AID 1115); conditions: higher = more signal;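 note: probe is biotinylated aNog protein used at 0.15 µg/mL for 1 h at 4 C; z-score combines 667 nm fluorescence of each spot with its signal to noise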
# [19] = molecular target: Torsin-1A-interacting protein 1 (Homo sapiens) (UniProt Q5JTV8); test: LAP1 binders from COS7 cell lysate, primary screen, small-molecule microarray, 635/667 nm fluorescence (AID 1116); conditions: COS7-hLAP1 lysate binding, 635 nm fluorescence, higher = more signal
# [20] = molecular target: Alpha-bungarotoxin (Bungarus multicinctus) (UniProt P60615); test: alpha-bungarotoxin binders on microarray, profiling panel, artefact control for SMM control protein annotation, biochemical, small-molecule microarray, Alexa647 label, 635/667 nm fluorescence (AID 1117); conditions: alpha-BTX-A647 binding fluorescence, higher = more signal
# Chain of Alpha-bungarotoxin (Bungarus multicinctus) (P60615 whole entry, looked up): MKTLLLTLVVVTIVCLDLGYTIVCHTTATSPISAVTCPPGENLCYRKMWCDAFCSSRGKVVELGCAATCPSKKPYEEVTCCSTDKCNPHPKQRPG
# Chain of Follistatin-related protein 3 (Homo sapiens) (O95633 whole entry, looked up): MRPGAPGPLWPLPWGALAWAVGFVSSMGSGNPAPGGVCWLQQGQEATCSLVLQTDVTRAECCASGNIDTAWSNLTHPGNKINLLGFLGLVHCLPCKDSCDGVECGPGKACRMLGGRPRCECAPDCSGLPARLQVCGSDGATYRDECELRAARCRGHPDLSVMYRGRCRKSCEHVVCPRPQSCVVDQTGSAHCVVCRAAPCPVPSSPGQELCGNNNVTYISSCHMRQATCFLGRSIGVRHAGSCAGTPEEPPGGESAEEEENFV
# Chain of Dickkopf-related protein 1 (Homo sapiens) (O94907 whole entry, looked up): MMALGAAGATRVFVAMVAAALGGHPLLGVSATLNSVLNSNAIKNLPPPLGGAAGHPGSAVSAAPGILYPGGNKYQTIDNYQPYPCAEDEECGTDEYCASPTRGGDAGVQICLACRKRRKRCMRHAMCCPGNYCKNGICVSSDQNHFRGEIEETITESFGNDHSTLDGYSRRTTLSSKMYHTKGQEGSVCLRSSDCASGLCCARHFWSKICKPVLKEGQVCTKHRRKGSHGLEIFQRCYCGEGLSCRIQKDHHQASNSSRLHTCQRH
# Chain of Fibroblast growth factor 10 (Homo sapiens) (O15520 whole entry, looked up): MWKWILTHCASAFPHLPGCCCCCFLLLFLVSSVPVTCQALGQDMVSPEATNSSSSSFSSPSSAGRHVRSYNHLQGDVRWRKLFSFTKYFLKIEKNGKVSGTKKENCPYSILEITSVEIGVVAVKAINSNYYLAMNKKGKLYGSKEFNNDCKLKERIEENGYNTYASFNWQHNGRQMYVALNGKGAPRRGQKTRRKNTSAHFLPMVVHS
# Chain of Left-right determination factor 2 (Homo sapiens) (O00292 whole entry, looked up): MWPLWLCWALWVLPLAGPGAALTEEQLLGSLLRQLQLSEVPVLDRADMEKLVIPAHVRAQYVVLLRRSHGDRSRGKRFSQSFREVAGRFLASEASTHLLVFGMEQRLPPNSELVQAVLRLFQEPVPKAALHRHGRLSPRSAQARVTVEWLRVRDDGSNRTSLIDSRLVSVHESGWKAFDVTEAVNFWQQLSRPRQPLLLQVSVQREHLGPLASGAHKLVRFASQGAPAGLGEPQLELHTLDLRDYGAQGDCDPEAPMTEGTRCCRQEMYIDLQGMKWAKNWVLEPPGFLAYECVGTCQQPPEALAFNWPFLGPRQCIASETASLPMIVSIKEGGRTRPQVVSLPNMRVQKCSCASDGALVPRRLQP
# Chain of Torsin-1A-interacting protein 1 (Homo sapiens) (Q5JTV8 whole entry, looked up): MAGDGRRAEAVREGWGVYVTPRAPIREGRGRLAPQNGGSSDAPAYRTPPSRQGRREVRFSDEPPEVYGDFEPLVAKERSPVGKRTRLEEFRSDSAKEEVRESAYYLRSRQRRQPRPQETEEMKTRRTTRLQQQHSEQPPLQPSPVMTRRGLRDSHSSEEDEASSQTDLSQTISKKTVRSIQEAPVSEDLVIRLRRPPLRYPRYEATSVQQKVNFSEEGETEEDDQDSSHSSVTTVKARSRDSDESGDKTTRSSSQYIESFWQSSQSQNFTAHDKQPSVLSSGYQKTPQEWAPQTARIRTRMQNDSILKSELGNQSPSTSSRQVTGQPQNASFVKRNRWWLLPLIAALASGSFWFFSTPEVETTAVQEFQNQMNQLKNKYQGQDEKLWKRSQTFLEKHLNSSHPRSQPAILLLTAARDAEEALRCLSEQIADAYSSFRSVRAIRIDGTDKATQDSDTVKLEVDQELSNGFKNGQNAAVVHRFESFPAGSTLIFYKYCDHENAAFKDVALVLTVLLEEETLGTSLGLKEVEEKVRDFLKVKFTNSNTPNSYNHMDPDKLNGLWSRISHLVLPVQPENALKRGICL
# Chain of Epidermal growth factor receptor (Homo sapiens) (P00533 whole entry, looked up): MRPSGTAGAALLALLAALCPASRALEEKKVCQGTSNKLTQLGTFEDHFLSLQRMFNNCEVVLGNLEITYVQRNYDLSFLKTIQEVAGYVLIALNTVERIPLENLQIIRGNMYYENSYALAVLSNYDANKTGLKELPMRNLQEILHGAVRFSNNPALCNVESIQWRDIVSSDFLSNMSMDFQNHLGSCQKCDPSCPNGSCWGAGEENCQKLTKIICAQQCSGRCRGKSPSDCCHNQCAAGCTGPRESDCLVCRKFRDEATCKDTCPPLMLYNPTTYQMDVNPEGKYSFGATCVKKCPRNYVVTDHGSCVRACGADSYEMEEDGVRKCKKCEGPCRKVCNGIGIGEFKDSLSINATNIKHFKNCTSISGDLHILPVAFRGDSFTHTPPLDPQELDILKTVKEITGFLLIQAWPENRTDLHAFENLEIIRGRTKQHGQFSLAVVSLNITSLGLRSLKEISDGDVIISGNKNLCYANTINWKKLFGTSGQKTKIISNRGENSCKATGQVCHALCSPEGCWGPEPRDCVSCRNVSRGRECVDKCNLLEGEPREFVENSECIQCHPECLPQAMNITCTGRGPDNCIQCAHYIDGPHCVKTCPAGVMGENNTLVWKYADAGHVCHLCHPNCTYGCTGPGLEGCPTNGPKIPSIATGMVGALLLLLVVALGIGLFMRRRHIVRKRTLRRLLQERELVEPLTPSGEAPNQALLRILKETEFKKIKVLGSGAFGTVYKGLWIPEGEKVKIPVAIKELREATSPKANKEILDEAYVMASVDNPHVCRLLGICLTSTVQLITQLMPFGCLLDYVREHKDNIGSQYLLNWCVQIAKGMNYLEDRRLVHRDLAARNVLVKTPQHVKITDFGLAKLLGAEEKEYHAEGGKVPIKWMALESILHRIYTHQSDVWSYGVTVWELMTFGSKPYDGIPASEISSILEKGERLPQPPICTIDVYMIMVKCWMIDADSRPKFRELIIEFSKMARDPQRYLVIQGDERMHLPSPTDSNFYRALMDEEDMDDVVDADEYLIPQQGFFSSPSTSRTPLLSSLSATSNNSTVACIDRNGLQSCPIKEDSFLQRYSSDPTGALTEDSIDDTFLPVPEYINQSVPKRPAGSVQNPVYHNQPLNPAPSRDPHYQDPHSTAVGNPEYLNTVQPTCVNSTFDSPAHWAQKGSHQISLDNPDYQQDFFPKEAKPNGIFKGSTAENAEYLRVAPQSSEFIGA
Compound,composite z-score [1],composite z-score [2],composite z-score [3],z-score [4],composite z-score [5],composite z-score [6],composite z-score [7],composite z-score [8],composite z-score [9],composite z-score [10],composite z-score [11],z-score [12],composite z-score [13],composite z-score [14],composite z-score [15],composite z-score [16],composite z-score [17],composite z-score [18],composite z-score [19],composite z-score [20]
COc1ccc(C(=O)Nc2ccc(CN3C(=O)[C@]4(O[C@H](CCn5cc([C@H](O)c6ccccc6)nn5)[C@@H]([Si](C)(C)c5ccc(OC)cc5)[C@@H]4C)c4ccccc43)cc2)cc1,0.789,0.294,0.824,-1.41 (inactive),-0.09,-0.109,-0.39,-0.113,0.102,1.47,0.237,-4.97,-0.48,-0.0217,0.187,0.158,-0.453,0.0771,0.706,1.14
NC(=O)NCC#Cc1ccc2c(c1)[C@]1(C(=O)N2)[C@H](c2ccc(O)cc2)N2[C@H](c3ccccc3)[C@H](c3ccccc3)OC(=O)[C@H]2[C@@H]1C(=O)NC[C@H](O)c1ccccc1,-0.227,0.004,0.725,-0.647 (inactive),-1.39,-0.964,-1.2,-2.26,-1.53,-1.82,-0.631,0.918,-1.67,-0.699,0.827,-0.219,-0.276,0.241,-0.243,-2
C=CCNC(=O)[C@@H]1[C@H]2C(=O)O[C@H](c3ccccc3)[C@H](c3ccccc3)N2[C@H](c2ccc(O)cc2)[C@@]12C(=O)Nc1ccc(C#CCCO)cc12,1.84,-0.25,0.216,-0.831 (inactive),-0.861,-1.07,-0.949,-0.459,0.0119,-0.348,-0.379,-0.439,-0.144,-0.0464,0.0653,-0.0792,-0.484,-0.372,-0.275,-0.04
CN(C)C(=O)[C@@]1(CCC(=O)OC(C)(C)C)COC(c2ccc(OCCCO)cc2)=N1,0.999,0.66,0.945,0.351 (inactive),0.625,-0.459,-0.785,-0.326,-1.19,0.279,1.08,-0.594,-1.04,0.38,0.816,-0.127,0.261,1.52,1.54,0.728
O=C(N1CCOCC1)[C@@]1(CCS(=O)(=O)c2ccccc2)COC(c2ccc(OCCCO)cc2)=N1,0.495,0.0641,0.691,0.122 (inactive),0.94,0.443,-0.935,-0.827,-0.899,-0.704,0.901,-1.18,-1.21,1.25,0.0541,-0.124,0.314,-0.824,0.622,-0.422
C=CC[C@]1(C(=O)N(C)C)N=C(c2ccc(OCCCO)cc2)O[C@H]1c1ccccc1,1.05,0.135,0.953,-1.04 (inactive),1.21,0.254,-0.489,0.479,-0.228,0.832,1.46,-2,-0.309,1.57,0.19,0.224,0.33,1.15,0.765,1.25
